Assay results: PubChem BioAssay AID686970 (National Center for Advancing Translational Sciences (NCATS), 2013)
The campaign covered roughly 360,000 compounds. About 6,000 (1.7%) were called active. Roughly 8% stayed inconclusive and do not appear here. Calls come from the whole dose curve; as a rule, active = well fitted cell-killing curve with a large enough effect; inconclusive = small, poorly fitted or top-dose-only effect, or effect the other way; inactive = flat fitted curve, though single readings scatter. Only a selection was taken, and actives are over-represented in it overall.

assay: qHTS for induction of synthetic lethality in tumor cells producing 2HG: qHTS for the HT-1080-NT fibrosarcoma cell line; conditions: HT-1080-NT fibrosarcoma viability, CellTiter-Glo ATP luminescence, 48 h; series mostly up to 46.1 µM; activity, negative = less viability: at the top concentration;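 note: NT is the 2HG producing partner of a matched IDH1 knockdown line; nearly all actives have a fitted effect of over 55% in size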;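 for activity, negative = less viability: 0% = DMSO-treated cells and -100% = media-only wells without cells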
Summary of the method: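 Luminescent CellTiter-Glo readout after 48 hours of compound exposure at 37 degrees C defined viability of HT-1080-NT cells. Activity was normalized to DMSO wells and cell-free media wells; concentration-response curves were fitted and assigned curve classes.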
Potency is the fitted concentration of half-maximal effect.

Structure (SMILES)	activity, negative = less viability	Potency
O=C(Nc1ccc(OC(F)(F)F)cc1)c1ccc2c(c1)no[n+]2[O-]		18.4 µM (active)
COc1ccc(S(=O)(=O)N2CCC(C(=O)NCc3ccco3)CC2)cc1C	1.61% (inactive)	
Cc1ccc2nc(/C(C#N)=C\c3ccc(OC(=O)c4cccs4)cc3)[nH]c2c1		7.94 µM (active)
CCCCN1CC(N2CCN(Cc3cccc(C)c3)CC2)CS1(=O)=O (stereo not drawn)	13.1% (inactive)	
COc1ccc(CNC(=O)c2ccc(-c3cccnc3)c3ccoc23)cc1OC	-8.56% (inactive)	
COc1ccc(CCNC(=O)NS(=O)(=O)c2ccc(C)cc2)cc1OC	17.1% (inactive)	
Clc1ccc(-c2cc(C3CCNCC3)[nH]n2)c(Cl)c1		23.1 µM (active)
COc1cccc(-c2nc3nc(C)cc(C)n3c2NC2CCCCC2)c1	4.57% (inactive)	
CCOc1ccc2[nH]c(=O)c(CN(Cc3nnnn3CCc3ccccc3)CC3CCCO3)cc2c1 (stereo not drawn)	-0.584% (inactive)	
CCN(CC)CCNc1ccc(Cl)cc1[N+](=O)[O-]	-3.02% (inactive)	
O=C(Nc1cccc(F)c1)NC1CCCCCCC1	-29.5% (inactive)	
Cc1cc(Br)cn2c(Cc3ccccc3C(F)(F)F)c(C3CCCCC3)nc12	22.8% (inactive)	
COc1cccc(-c2cc3nc(NCc4ccccc4OC)n(C)c(=O)c3s2)c1	2.39% (inactive)	
CCOc1ccc(NC(=O)CSc2nnc3c(n2)[nH]c2ccc(S(=O)(=O)N4CCOCC4)cc23)cc1	7.72% (inactive)	
O=C(Nc1ccc(Cl)cc1)N1CCc2[nH]c3ccccc3c2C1	-22.4% (inactive)	
COc1ccc(C2CC(c3cccc(OC)c3)=NN2c2ccc(S(N)(=O)=O)cc2)cc1 (stereo not drawn)		18.4 µM (active)
CC(C)c1cc(C(=O)N(C)C2CCCN(Cc3ccccc3F)C2)n(C)n1 (stereo not drawn)	-7.41% (inactive)	
COc1ccc(-c2c(-c3ccc(OC)cc3O)nc(C)nc2C(F)(F)F)cc1	-1.91% (inactive)	
O=[N+]([O-])c1c(NCCO)cc(Sc2nc3ccccc3s2)c2nonc12		5.62 µM (active)
COc1ccccc1-c1cc(NC(C)=O)c2ncc(-c3ccc(F)cc3)n2c1	-9.97% (inactive)	
Cc1ccc(S(=O)(=O)/N=C2\C=C(NS(=O)(=O)c3ccc(C)cc3)C(=O)c3ccccc32)cc1	-8.64% (inactive)	

Structure (SMILES)	activity, negative = less viability	Potency
COc1ccc(CCCc2nnc(SCc3nc4ccccc4c(=O)[nH]3)n2C)cc1	-18% (inactive)	
COCCNc1nc(NCc2ccc(NC(C)=O)cc2)c2sccc2n1	21.7% (inactive)	
CCCS(=O)(=O)NC(=O)C1(C)CCCN(C(=O)c2ccnc(Cl)c2)C1 (stereo not drawn)	22.2% (inactive)	
C/C(=N\Nc1ccc(Cl)nn1)c1ccccc1O		0.731 µM (active)
CO[C@@H]1CN(C)C(=O)c2cc(NC(=O)Nc3cc(F)ccc3F)ccc2OC[C@H](C)N(C(=O)c2ccccn2)C[C@@H]1C	2.75% (inactive)	
COc1cccc(C(O)c2ncc(-c3ccc4ccccc4c3)[nH]2)c1 (stereo not drawn)	-8.84% (inactive)	
COc1ccc(NC(=O)c2nc(-n3nc(C)cc3C)ccc2Cl)cc1Cl	1.16% (inactive)	
COc1cccc(CNC(=O)c2n[nH]c3ccccc23)c1	-22% (inactive)	
COc1ccccc1NC(=O)COc1ccc(C(=O)OCC(=O)N(C(C)C)C(C)C)cc1OC	-5.95% (inactive)	
CC(C)(C)OC(=O)N1CCN(C(=O)c2[nH]c(C(F)(F)F)nc2-c2ccccc2)CC1	9.95% (inactive)	
CCC(C(=O)OCC(=O)Nc1ccccc1-c1ccccc1)c1ccccc1 (stereo not drawn)	-1.42% (inactive)	
CC(C)C[C@H]1CNC(=S)N1C[C@H]1CCCN1C[C@H](Cc1ccc(O)cc1)N1C[C@H](Cc2ccc(O)cc2)N(CC2CCCCC2)C1=S		20.6 µM (active)
Cc1cccc(C)c1NC(=O)CN(C)C(=O)CCC(=O)c1ccccc1	15.1% (inactive)	
COc1ccc(S(=O)(=O)N2CCC(C(=O)NCCC(=O)NCCc3cccc(F)c3)CC2)cc1	0.278% (inactive)	
CC(C)(C)Nc1nc(-c2ccccn2)nc2ccccc12	-14.3% (inactive)	
Cc1ccc(-c2nc3ccccn3c2Nc2ccc(F)cc2)o1	1.52% (inactive)	
CC(O)(c1cccc(F)c1)c1nc(-c2ccc3c(c2)OCO3)cs1 (stereo not drawn)	-19.6% (inactive)	
Cc1ccc([C@H]2C[C@H](O)[C@@H](n3cc(COC(=O)c4ccccc4)nn3)CN2C(=O)C2CCCCC2)cc1	-17.4% (inactive)	
CCS(=O)(=O)Nc1ccc(C2=NN(C(C)=O)C(c3cccs3)C2)cc1 (stereo not drawn)		23.1 µM (active)
COc1ccc(C(=O)N[C@H](C(=O)NCc2ccccc2)C(C)C)cc1	8.29% (inactive)	
CC1CCN(C(=O)c2ccc(S(=O)(=O)Cc3cc(F)ccc3F)c([N+](=O)[O-])c2)CC1		11.6 µM (active)

Structure (SMILES)	activity, negative = less viability	Potency
Cc1ccc(S(=O)(=O)N2CC3C(=O)C[C@@H](c4ccccc4Cl)N(S(=O)(=O)c4ccc(C)cc4)C3CC2c2ccccc2)cc1 (stereo partly drawn)	4.22% (inactive)	
CC(=O)c1cccc(-c2cnc3c(NC=O)cc(-c4ccc(N5CCN(C)CC5)cc4)cn23)c1	-28.5% (inactive)	
COC(=O)c1ccc2nc(-c3ccc(Cl)cc3)c(Cc3cccc(F)c3)n2c1	1.35% (inactive)	
CCNC(=O)C1(C)CCCN(Cc2noc(-c3ccccc3OC)n2)C1 (stereo not drawn)	19.6% (inactive)	
c1ccc(CNCc2ccc(CNCc3ccccc3)cc2)cc1	-20.6% (inactive)	
COc1ccc(C2OC(CCc3ccccc3)Cc3[nH]c(=S)[nH]c(=O)c32)cc1 (stereo not drawn)	-12.7% (inactive)	
COc1ccc(NC(=O)CN2C(=O)NC(C)(c3ccccc3)C2=O)cn1 (stereo not drawn)	5.3% (inactive)	
COc1ccc(OCC(O)CN(C)C(=O)C(C)Oc2ccccc2)cc1 (stereo not drawn)	-4.49% (inactive)	
CCOC(=O)C1CCCN(C(=O)c2cccc3ccccc23)CC1 (stereo not drawn)	8.59% (inactive)	
C=C(C)COc1ccc(-c2ncncc2-c2ccc(OC)cc2)c(O)c1	-5.06% (inactive)	
O=C(Nc1ccc(C(=O)N2CCOCC2)cc1)Nc1cccc(C(F)(F)F)c1	3.58% (inactive)	
N#Cc1ccc(C(C(=O)NCc2ccccc2)n2c(=O)c(-c3ccco3)nc3ccccc32)cc1 (stereo not drawn)	-3.23% (inactive)	
COc1ccc(-c2ccc(C(=O)NCCN3CCOCC3)c3occc23)c(C)c1		16.4 µM (active)
CCCOc1ccc(F)cc1-c1cc(C(=O)Nc2ccc(F)cc2)[nH]n1	-17% (inactive)	
CN(C)CCCOc1ccc(-c2ccc3nccn3c2)cn1	17.2% (inactive)	
Cc1ccc(S(=O)(=O)N2C[C@H]3n4c(=O)ccc(=O)n4C[C@H](OC(=O)NC4CCCC4)[C@@]3(O)C2)cc1	-27.2% (inactive)	
CCCCCc1c(-c2ccc(OC)c(OC)c2)ncn1CCc1ccccc1OC		20.6 µM (active)
O=C1NC[C@H](CCCCN2C[C@H](Cc3ccc(O)cc3)N(CCc3ccccc3)C(=O)C2=O)N(CCc2ccccc2)C1=O	3.97% (inactive)	
O=C(c1ccc(C(F)(F)F)cc1)N1CCC(=O)N([C@H](COCc2ccccc2)Cc2ccccc2)CC1	-31.2% (inactive)	
CCOC(=O)C1=C(C)c2ccccc2OC1(C)C(=O)OCC (stereo not drawn)	7.06% (inactive)	
COc1cc(F)ccc1-c1cc(C(=O)NCC2CCCCC2)[nH]n1	28.9% (inactive)	
